Assay in all cases: NCI-60 one-dose screen, 48 h (100 = growth as untreated, 0 = no growth, -100 = all killed)
Common to all, as to conditions: 10 µM unless noted

In assay [1] the test system is NCI-H23 lung.
Assay [2] has as its system NCI-H226 lung.
Assay [3] relates to NCI-H322M lung.
The test system of assay [4] is HOP-62 NSCLC.
For assay [5], the system named is NCI-H460 lung.
Assay [6] concerns HOP-92 NSCLC.
Assay [7] has as its system NCI-H522 lung.
For assay [8], the system named is A549/ATCC NSCLC.
In assay [9] the test system is 786-0 renal.
The subject of assay [10] is COLO 205 colon.
In assay [11] the test system is DU-145 prostate.
Assay [12] has as its system K-562 leukemia.
The subject of assay [13] is MALME-3M melanoma.
Assay [14] deals with MDA-MB-231 breast.
In assay [15] the test system is RXF 393 renal.
For assay [16], the system named is SF-268 CNS.
Assay [17] has as its system SF-295 CNS.
In assay [18] the test system is SF-539 CNS.
Assay [19] concerns UACC-257 melanoma.
The test system of assay [20] is M14 melanoma.

Where “and” joins values, the source holds several entries; their conditions need not be identical. Equal entries are not always repeated. Compounds without any hit were thinned out: in the full panel of roughly 83,000, 20% have a hit.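 Testing used 96-well plates and a 48-hour single-concentration exposure. Example: -40 means 40% of the starting cells died.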 Calls of active or inactive are those of the source. The calls were made as follows: active = growth percent below 10; inactive = the rest.

Take `O=C(O)C(Cc1ccc(OS(=O)(=O)Cc2ccccc2)cc1)NS(=O)(=O)Cc1ccccc1` (stereo not given): the growth is 105% (inactive) and 112% (inactive) in assay [1]; 108% (inactive) and 109% (inactive) in assay [2]; 119% (inactive) and 127% (inactive) in assay [3]; 105% (inactive) and 118% (inactive) in assay [4]; 106% (inactive) and 119% (inactive) in [5]; 135% (inactive) and 102% (inactive) in assay [6]. The growth is 96.6% (inactive) in [7]; 101% (inactive) and 105% (inactive) in assay [8]; 98.9% (inactive) and 114% (inactive) in [9]; 114% (inactive) in assay [10]; 101% (inactive) and 108% (inactive) in assay [11]; 105% (inactive) and 101% (inactive) in assay [12]. The growth in assay [13] is 95.8% (inactive) and 136% (inactive); in assay [14], 102% (inactive); in assay [15] it was 118% (inactive) and 126% (inactive); in [16], 105% (inactive) and 98% (inactive); in assay [17], 106% (inactive) and 102% (inactive); in assay [18], 97.7% (inactive) and 101% (inactive). Besides, the growth is 100% (inactive) and 101% (inactive) in assay [19]; 113% (inactive) and 100% (inactive) in assay [20].

`O=c1[nH]nnc2cc(Cl)ccc12`: the growth was 94.4% (inactive) and 92.2% (inactive) in assay [1]; 104% (inactive) and 93.2% (inactive) in [2]; 110% (inactive) and 115% (inactive) in assay [3]; 105% (inactive) and 89.1% (inactive) in assay [4]; 114% (inactive) and 101% (inactive) in assay [5]; 109% (inactive) in assay [6]. In addition, the growth in assay [7] was 103% (inactive) and 106% (inactive); in assay [8], 101% (inactive); in [9] it was 117% (inactive) and 94.5% (inactive); in assay [10], 112% (inactive) and 117% (inactive); in [11], 108% (inactive) and 114% (inactive); in [12], 119% (inactive) and 98.3% (inactive). The growth in assay [13] was 124% (inactive) and 113% (inactive); in [14], 105% (inactive) and 97.6% (inactive); in assay [15], 119% (inactive) and 111% (inactive); in assay [16] it was 101% (inactive) and 95.4% (inactive); in assay [17] it was 103% (inactive); in [18], 104% (inactive) and 106% (inactive). The growth in assay [19] is 98.6% (inactive) and 105% (inactive); in assay [20], 105% (inactive).

As for `O=c1[nH]c(=O)c2[nH]c(=O)[nH]c2[nH]1`, the growth was 92.8% (inactive) in [1]; 93.2% (inactive) in assay [2]; 101% (inactive) in [3]; 105% (inactive) in assay [4]; 104% (inactive) in [5]; 89.9% (inactive) in [6]. Moreover, the growth in assay [7] was 112% (inactive); in [8], 104% (inactive); in assay [9] it was 94.2% (inactive); in assay [10], 105% (inactive); in assay [11] it was 107% (inactive); in [12] it was 135% (inactive). The growth in assay [13] was 93.2% (inactive); in assay [14], 101% (inactive); in [15], 84.6% (inactive); in assay [16], 103% (inactive); in [17] it was 98.3% (inactive); in assay [18], 97.7% (inactive). The growth in [19] is 107% (inactive); in assay [20], 91.5% (inactive).

On to `Cc1c(O)nc(N)[nH]c1=O`, for which the growth is 93.8% (inactive) in assay [1]; 106% (inactive) in assay [2]; 104% (inactive) in assay [3]; 99.7% (inactive) in [4]; 104% (inactive) in [5]; 108% (inactive) in [6]. Further, the growth in assay [7] is 99.5% (inactive); in [8], 99.9% (inactive); in [9], 114% (inactive); in assay [10], 116% (inactive); in assay [11], 119% (inactive); in assay [12], 118% (inactive). In addition, the growth is 109% (inactive) in assay [13]; 104% (inactive) in assay [14]; 118% (inactive) in [15]; 123% (inactive) in assay [16]; 97.4% (inactive) in assay [17]; 106% (inactive) in [18]. In addition, the growth in assay [19] is 105% (inactive); in [20] it was 98.5% (inactive).

Turning to `Cc1cc(NC(=O)NC(=O)c2ccccc2N(C)C)ccc1Oc1ncc(Br)cn1`, the growth in assay [1] is 19.3% (inactive) and 24.7% (inactive); in assay [2], 55.6% (inactive) and 66.4% (inactive); in assay [3], 44.4% (inactive) and 66.2% (inactive); in [4], 37.7% (inactive); in assay [5], 8.31% (active) and 10.8% (inactive); in [6] it was 57.5% (inactive). Moreover, the growth in assay [7] is -22.2% (active) and 15.1% (inactive); in [8], 43.9% (inactive) and 33.7% (inactive); in assay [9], 27.9% (inactive) and 31.4% (inactive); in assay [10], 14.2% (inactive); in assay [11], -3.51% (active) and 20.7% (inactive); in assay [12], 0.98% (active) and 20.3% (inactive). Also, the growth in assay [13] was 24.6% (inactive) and 55.2% (inactive); in [14] it was 9.21% (active) and 34.1% (inactive); in assay [15] it was 30.2% (inactive) and -1.61% (active); in [16], 44.8% (inactive) and 63.6% (inactive); in assay [17], 35.1% (inactive) and 36.1% (inactive); in [18], -8.43% (active) and -14.3% (active). The growth in assay [19] is 26% (inactive) and 73.5% (inactive); in assay [20], 22.8% (inactive) and 17.1% (inactive).

As for `COc1ccc(S(=O)(=O)c2ccc(F)cc2)cc1`, the growth in assay [1] was 102% (inactive); in [2], 97.1% (inactive); in assay [3], 117% (inactive); in assay [4], 109% (inactive); in assay [5], 114% (inactive); in [6], 92.7% (inactive). The growth in assay [7] was 83.3% (inactive); in assay [8], 82.4% (inactive); in assay [9], 103% (inactive); in assay [10], 113% (inactive); in assay [11], 113% (inactive); in [12], 115% (inactive). Also, the growth was 93% (inactive) in [13]; 94.2% (inactive) in assay [14]; 138% (inactive) in assay [15]; 101% (inactive) in assay [16]; 116% (inactive) in [17]; 111% (inactive) in assay [18]. For the same compound, the growth in assay [19] was 93.8% (inactive); in assay [20] it was 101% (inactive).

For the origin of these results see PubChem BioAssay (NCI).
